The whole screen tested about 16,000 compounds, of which about 2,600 (16%) were called active. Not shown: some 20% with an inconclusive outcome. A selection follows. A number with no mark means an inactive call. Calls follow the shape of the dose curve; as a rule, active = well fitted curve in the direction sought with a large enough effect; inconclusive = small, poorly fitted or top-dose-only effect, or effect the other way; inactive = no such curve, though single readings can be large or run the other way.
target: Cytochrome P450 2D6 (Homo sapiens) (UniProt P10635); test: Cytochrome panel assay with activity outcomes; settings: recombinant CYP, pro-luciferin dealkylation, luminescence, p450-cyp2d6; series mostly up to 57.1 µM
Sequence (P10635 whole entry, looked up): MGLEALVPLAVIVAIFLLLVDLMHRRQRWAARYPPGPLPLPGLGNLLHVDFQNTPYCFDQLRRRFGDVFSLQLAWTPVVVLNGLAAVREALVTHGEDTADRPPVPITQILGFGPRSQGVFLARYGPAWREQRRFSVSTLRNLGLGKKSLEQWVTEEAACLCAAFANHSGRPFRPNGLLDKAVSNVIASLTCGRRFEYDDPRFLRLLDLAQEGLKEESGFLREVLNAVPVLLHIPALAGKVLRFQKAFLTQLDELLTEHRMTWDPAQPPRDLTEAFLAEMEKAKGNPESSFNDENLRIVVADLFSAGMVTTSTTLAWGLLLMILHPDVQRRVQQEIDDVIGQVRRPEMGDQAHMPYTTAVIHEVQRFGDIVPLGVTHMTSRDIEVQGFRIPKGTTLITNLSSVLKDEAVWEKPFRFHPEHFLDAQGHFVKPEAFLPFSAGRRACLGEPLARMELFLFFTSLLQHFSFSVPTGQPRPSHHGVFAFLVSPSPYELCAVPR
% is scaled to controls: 0 for no effect and ±100 for the full control effect.

Structure (SMILES)	AC50	activity, negative = inhibition
O=S(=O)(NCCCCCCc1ccccc1)c1cccc2c(Cl)cccc12	inactive	–
Nc1nc(Cl)nc2c1ncn2[C@@H]1O[C@@H](CO)[C@@H](O)[C@H]1O	inactive	–
CCOc1ccc(C(=O)Nc2cccc(-c3nc4cccnc4o3)c2)cc1Cl	inactive	–
COc1[nH]c2ccc(F)cc2c1C(=O)OCC1CCN(CCNS(C)(=O)=O)CC1	inactive	–
COC(=O)[C@@]1(Cc2ccccc2)[C@@H]2C(=CC(=O)[C@H]2CC(=O)C(=O)N(C)C)CN1C(=O)c1ccccc1	inactive	–
O=C(N/N=C/c1ccc(O)cc1)c1csc2ccccc12	inactive	–
N[C@@H](CSCc1ccccc1)C(=O)O	–	-7.04% [at 11.4 µM]
COc1ccccc1CN1CCCC2(CCN(S(C)(=O)=O)CC2)C1	0.0631 µM (active)	–
COc1cc(=O)n(C)c2c(OC[C@@H](O)C(C)(C)O)cccc12	inactive	–
COC(=O)COc1ccc2c(-c3cccc([N+](=O)[O-])c3)cc(=O)oc2c1	inactive	–
O=C1CC(c2ccccc2)Cc2nc(N3CCc4ccccc4C3)ncc21 (configuration not stated)	inactive	–
COc1cccc(C(C#N)N2N=C(C)CC2(C)C)c1O (configuration not stated)	inactive	–
COc1ccc(C(=O)N2CCC[C@@]3(CCN(Cc4ccc(C#N)cc4)C3)C2)cc1	inactive	–
CC(C)NC[C@@H](O)COc1ccc(COCCOC(C)C)cc1	inactive	–
COCc1c(C(N)=O)nnn1-c1nonc1N	inactive	–
COC(=O)/C=C\c1cc(O)ccc1O	inactive	–
COc1ccc(CNc2ncnc3ccc(-c4cccnc4)cc23)c(OC)c1	10 µM (active)	–
CC(=O)NCCNc1ccnc(-c2ccccc2C(F)(F)F)n1	inactive	–
Cc1cccc(-n2nnc3cnn(C)c3c2=O)c1	inactive	–
CCCNC(=S)Nc1ccc(Br)cc1	inactive	–
COc1ccc(COC(=O)N/N=C2/C[C@@H](O)[C@@H](O)[C@@H]3[C@H]4C(=O)N(c5ccc(F)cc5F)C(=O)[C@@H]4CC[C@@H]23)cc1	–	-3.12% [at 11.4 µM]
CC(=O)OC1COC(N2CCc3cc([N+](=O)[O-])ccc32)C(OC(C)=O)C1OC(C)=O (configuration not stated)	inactive	–
COc1ccc(NC(=O)N2CC[C@@]3(CCCN(C(=O)c4cccn4C)C3)C2)cc1	inactive	–
COC(=O)c1ccccc1NC(=O)C1CCN(C(=O)c2ccc(OC)cc2)CC1	inactive	–
O=C(C1CCN(S(=O)(=O)c2cccc3cccnc23)CC1)N1CCN(c2ccccn2)CC1	inactive	–
CC(=O)NCCNc1ccnc(-c2ccccc2C)n1	inactive	–

Structure (SMILES)	AC50	activity, negative = inhibition
CCC(C)NS(=O)(=O)c1ccc(OCC(=O)Nc2ccc3c(c2)OCCO3)cc1 (configuration not stated)	inactive	–
CCC(C)(C(=O)NC1CCCC1)N(Cc1ccco1)C(=O)c1ccccn1 (configuration not stated)	inactive	–
O=c1nc2ccccc2c2n1C[C@H](CN1CCN(c3ccccc3)CC1)N2	inactive	–
Cc1nc(SCC(=O)Nc2c(C)n(C)n(-c3ccccc3)c2=O)nc(C)c1C	inactive	–
O=C(c1c[nH]c(=O)n(-c2ccccc2)c1=O)N1CCc2ccccc21	inactive	–
CC(C)NC(=O)N1CCCC2(CCN(C(=O)c3cccn3C)CC2)C1	inactive	–
CC(=O)OC[C@@H]1O[C@@H](O/N=C2/C[C@@H](O)[C@@H](O)[C@@H]3[C@@H]4C(=O)N(C5CCCCC5)C(=O)[C@H]4CC[C@H]23)[C@H](OC(C)=O)[C@H](OC(C)=O)[C@@H]1OC(C)=O	3.98 µM (active)	–
O=C(CSc1ccc(Cl)cc1)Nc1ccc(N2CCN(c3ccccc3)CC2)c(F)c1	inactive	–
COCC(=O)Oc1c(S(=O)(=O)c2ccc(C)cc2)c(C)nn1-c1ccccc1	inactive	–
O=C(O)Cc1c[nH]c2ccc(O)cc12	inactive	–
O=C(Nc1ccccc1Cl)c1ccn[nH]1	inactive	–
COc1cccc(Cn2c(=O)c(CCc3ccccc3)nc3cnc(N(C)C)nc32)c1	inactive	–
Cn1c(CNS(=O)(=O)c2ccc(Cl)cc2)n[nH]c1=S	inactive	–
Cc1ccc(CSc2nnc3c(n2)OC2(Nc4ccccc4-3)C(=O)Nc3ccc(F)cc32)cc1 (configuration not stated)	25.1 µM (active)	–
O=C1COc2ccc(OCc3ccc(F)cc3)cc21	inactive	–
CC(C)NC(=O)N1CC[C@@]2(CCCN(C(=O)c3csnn3)C2)C1	inactive	–
C=C1C(=O)O[C@@H]2[C@@H]1CC/C(C)=C\CC[C@@]1(C)O[C@H]21	inactive	–
CCn1c(SCc2ccc(Cl)cc2Cl)nc2nc3c(cc2c1=O)CCCC3	1.26 µM (active)	–
C[n+]1cccc(CNC(=O)/C=N/O)c1	inactive	–
COc1ccc(N2CCN(C(=O)CSc3nnc4c5cc(C)ccc5n(C)c4n3)CC2)cc1	inactive	–
CC(=O)OC[C@@H]1O[C@H](C/C=N\O[C@@H](C)c2cc(-c3c(C)cc(C)cc3C)no2)C=C[C@@H]1OC(C)=O	–	-0.786% [at 11.4 µM]
Cn1ncc2c(NCCc3ccccc3)nc(Cl)nc21	0.126 µM (active)	–
C[C@@H]1O[C@@H](n2cc(F)c(=O)[nH]c2=O)[C@H](O)[C@@H]1O	inactive	–
Cc1ccc(CSc2nnc(-c3ccncc3)n2CC2CCCO2)cc1 (configuration not stated)	inactive	–
C1CCC(C(C[C@@H]2CCCCN2)C2CCCCC2)CC1	0.501 µM (active)	–
N#Cc1c(-c2ccccc2)cc(-c2ccccc2)nc1SCc1nnc(-c2ccccc2)o1	inactive	–

Structure (SMILES)	AC50	activity, negative = inhibition
Cc1ccc(OCCNC(=O)c2cncc(Br)c2)cc1C	inactive	–
Cc1ccnc(NS(=O)(=O)c2ccc(N)cc2)n1	inactive	–
COc1ccc(-n2ccnc2SCC(=O)Nc2ccccc2)cc1	17.8 µM (active)	–
COc1ccc(-n2c(=O)c(-c3ccccc3)nc3cnc(N4CCOCC4)nc32)cc1	inactive	–
COc1cc(N2CCOCC2)ncn1	inactive	–
Cc1ccc(S(=O)(=O)N(CC(=O)N/N=C/c2ccc(F)cc2)c2cccc3cccnc23)cc1	inactive	–
CCOc1ccc(OCc2ccc(C(=O)N3CCc4ccccc4C3)o2)cc1	inactive	–
C[C@@H]1OC2C3=C(C(=O)[C@H]4O[C@@H]4[C@H]3O)[C@@H]1[C@H]1[C@H](C)OC=C3[C@H](O)[C@H]4O[C@H]4/C(=N\OCc4ccccc4)[C@@]321	–	3.22% [at 11.4 µM]
Cc1cc(C)n(CC(O)COc2ccccc2)n1 (configuration not stated)	inactive	–
CCCOC(=O)c1c(-c2ccccc2)nc(CC)c(C(=O)SCC)c1CCC	inactive	–
N#CN(CC(N)=O)c1nc(N2CCCCC2)nc(N2CCCCC2)n1	14.1 µM (active)	–
COc1ccc(C(=O)Nc2ccc(Cl)cn2)cc1Cl	3.55 µM (active)	–
Cc1cc(NC(=O)CCCC(=O)OCC(F)(F)C(F)F)cc(C)c1C(=O)O	inactive	–
COc1ccc(C2CC(C(F)(F)F)n3nc(C(=O)N(C)Cc4cn(C)nc4C)c(Cl)c3N2)cc1 (configuration not stated)	inactive	–
Brc1ccc2ncnc(Nc3cccc4ccccc34)c2c1	14.1 µM (active)	–
CN(C)c1ncc2nc(-c3ccc(F)cc3)c(=O)n(C)c2n1	inactive	–
Cc1ccc(S(=O)(=O)n2ccc(-c3cccc(OCc4c(F)cccc4Cl)c3)n2)cc1	inactive	–
CC(=O)N(/N=C1\Sc2ccccc2C1=O)c1ccccc1	inactive	–
Cc1noc(N)c1C(=O)Nc1ccc(F)cc1	inactive	–
Cc1ccc(S(=O)(=O)Oc2ccc(/C=C(/NC(=O)c3ccccc3)C(=O)Nc3ccccc3)cc2)cc1	inactive	–
O=c1c(-c2cccs2)nc2cncnc2n1C1CC1	inactive	–
O=C(CNS(=O)(=O)c1ccc(Br)s1)N1CCC(N2CCCCC2)CC1	12.6 µM (active)	–
Cc1ccc(C(=O)C(OC(=O)CCC(=O)Nc2cccc(C)c2)c2ccccc2)cc1 (configuration not stated)	28.2 µM (active)	–
CCC1=NN(C(=O)CCc2ccccc2)C(O)(C(F)(F)F)C1 (configuration not stated)	inactive	–
CC(C)(C)Cn1nc(-c2ccc(Cl)cc2)c2c(N)ncnc21	inactive	–
COc1ccc(NC(=O)C(c2ccc(OC)cc2)N(C)C(=O)CNC(C)=O)cc1 (configuration not stated)	inactive	–

Structure (SMILES)	AC50	activity, negative = inhibition
N=c1nc(N2CCCCC2)cc(N)n1O	inactive	–
Cn1ncc(C#N)c1NC(=O)C1CC(c2ccc(Cl)cc2)=NO1 (configuration not stated)	3.98 µM (active)	–
NC1=NC2(CCCCC2)N=C(Nc2ccc(F)cc2F)N1	12.6 µM (active)	–
O=C(COC(=O)COc1ccccc1)Nc1ccc(OC(F)(F)F)cc1	inactive	–
NC(=O)c1nnn(Cc2cc(Cl)c(C(=O)c3ccc(Cl)cc3)c(Cl)c2)c1N	–	-20.8% [at 11.4 µM]
O=C(N/N=C/c1ccc2c(c1)OCO2)/C(=C/c1ccc2c(c1)OCO2)NC(=O)c1ccccc1	inactive	–
N#CC(C#N)=NNc1ccc2cn[nH]c2c1	–	-16.6% [at 11.4 µM]
OC[C@@H]1O[C@@H](n2cnc3c(NC4CCCC4)ncnc32)[C@@H](O)[C@H]1O	inactive	–
COc1ccc(S(=O)(=O)N2CCC[C@H]2C(=O)NC2=NCCS2)cc1	inactive	–
CC(Oc1ccc(O)cc1)(P(=O)(O)O)P(=O)(O)O	inactive	–
CCCCC1(C)Nc2ccccc2-c2nc3ccccc3n21 (configuration not stated)	20 µM (active)	–
CC[C@@H](c1ccccc1)n1c(=O)n2n(c1=O)[C@H]1[C@H](O)[C@H]3O[C@@H]3/C(=N/OC/C=C(\C)CCC=C(C)C)[C@@H]1CC2	–	3.1% [at 11.4 µM]
Cc1ccc(S(=O)(=O)N2CCN(S(C)(=O)=O)C2)cc1	inactive	–
CCn1c2ccccc2c2cc(/C=N/n3cn[nH]c3=S)ccc21	inactive	–
Cc1ccc(Nc2nc(-c3sc(NC(=O)c4cccc(Cl)c4)nc3C)cs2)cc1	inactive	–
COc1cccc2c(=O)c(C(=O)NCc3cccs3)c[nH]c12	12.6 µM (active)	–
CC(C)(C)c1ccccc1OCCN1CCCC1	5.62 µM (active)	–
Cc1ccc(C(=O)C(OC(=O)CN2C(=O)c3ccccc3C2=O)c2ccccc2)cc1 (configuration not stated)	inactive	–
Oc1ccc(-c2nc(-c3ccc(F)cc3)c(-c3ccncc3)[nH]2)cc1	5.01 µM (active)	–
O=c1c(O)c(-c2ccc(O)cc2)oc2cc(O)cc(O)c12	10 µM (active)	–
COc1cc(/C=N\NC(=O)C2C(=O)NCC2c2ccccc2)cc(OC)c1O (configuration not stated)	inactive	–
COc1cc2c(C(=O)N3CCN(C)CC3)c(C)n(-c3ccccc3)c2cc1Br	inactive	–
Cc1ccc(C)c(NC(=O)Cn2nnc(C(=O)NCc3cccs3)c2N)c1	inactive	–
O=C(N/C(=C/c1ccco1)C(=O)N1CCCCCC1)c1cccs1	inactive	–

— PubChem BioAssay AID1851 (National Center for Advancing Translational Sciences (NCATS), 2009)
